Data taken from PubChem BioAssay (Tox21).
Where “and” joins values, the source holds several entries; their conditions need not be identical. Identical values can stand only once. Results filed as inconclusive are left out. Where a call stands in place of a potency, no number is given. Calls of active or inactive are those of the source. The call rests on the fitted dose curve.

experiment: qHTS assay for small molecules that induce genotoxicity in human embryonic kidney cells expressing luciferase-tagged ATAD5 - cell viability (AID 651634); conditions: HEK293T ATAD5-luc cells viability, CellTiter-Fluor, 15.5 h; series mostly up to 83.3 µM; further: nearly all actives have a fitted effect of over 25% in size
Text: National Center for Advancing Translational Sciences [NCATS]
NIH Chemical Genomics Center [NCGC]
U.S. Environmental Protection Agency [EPA]
National Institutes of Environmental Health Sciences [NIEHS]
National Toxicology Program [NTP]
U.S. Food and Drug Administration [FDA]
Enhanced Level of Genome Instability Gene 1 (ELG1; human ATAD5) protein levels increase in response to various types of DNA damage. Using a luciferase reporter-gene tagged with ElG1, a cell-based assay [developed by Kyungjae Myung, NHGRI, NIH] was used to measure the induction of ATAD5 in human embryonic kidney cells (HEK293T). So, increase in luciferase activity can be used to identify the compounds that cause genetic stress. In addition to genotoxicity, these cells were also used to test for cytotoxicity by measuring the protease activity within live cells.
Tox21 Assay Protocol Summary:
For cytotoxicity screening, 2,000 cells in 5 uL/well were dispensed into white, solid-bottom 1536-well plates using a Multidrop Combi (Thermo Scientific) dispenser. Following transfer of 23 nL compound or DMSO vehicle by a pin tool, the plates were incubated 15.5 hr at 37C and 5% CO2. 1 ul CellTiter-Fluor reagent (Promega, Madison, WI) was then added to each plate and following 30 min incubation at 37C, fluorescence intensity was quantified on a ViewLux CCD-based plate reader.
Potency means the concentration at half of the fitted maximal effect.

Row | Compound | Potency
1 | Cc1ccc(N)c([N+](=O)[O-])c1 | inactive
2 | C=CCCCCCCCCCC | inactive
3 | CC(=O)[C@H]1CC[C@H]2[C@@H]3CC=C4C[C@@H](O)CC[C@]4(C)[C@H]3CC[C@]12C | inactive
4 | CC(C)(C)c1cccc(C(C)(C)C)c1O | inactive
5 | Nc1ccc2c(c1)C(=O)c1ccccc1C2=O | inactive
6 | OC[C@@H](O)[C@@H](O[C@@H]1O[C@H](CO)[C@H](O)[C@H](O)[C@H]1O)[C@H](O)[C@@H](O)CO | inactive
7 | CN(Cc1cnc2nc(N)nc(N)c2n1)c1ccc(C(=O)N[C@@H](CCC(=O)O)C(=O)O)cc1 | inactive
8 | C=C1C[C@H]2[C@@H]3C=C(C)C4=CC(=O)CC[C@]4(C)[C@H]3CC[C@]2(C)[C@@]1(OC(C)=O)C(C)=O | inactive
9 | IC(I)I | inactive
10 | c1ccc2c(c1)ccc1ncccc12 | inactive
11 | CCC/C=C/C=O | inactive
12 | CC(C)[N+](C)(CCOC(=O)C1c2ccccc2Oc2ccccc21)C(C)C | inactive
13 | c1ccc2ncccc2c1 | inactive
14 | FC(F)(F)C(Cl)Br (stereo not given) | inactive
15 | CCCCCCOCCOCCO | inactive
16 | CC(=O)[C@@]1(O)CC[C@H]2[C@@H]3C[C@H](C)C4=CC(=O)C=C[C@]4(C)[C@@]3(F)[C@@H](O)C[C@@]21C | inactive
17 | O=C(O)c1cc(=O)[nH]c(=O)[nH]1 | inactive
18 | c1ccc2cc3ccccc3cc2c1 | inactive
19 | Clc1ccc(Sc2cc(Cl)c(Cl)cc2Cl)cc1 | inactive
20 | C=C[C@@]1(C)CC(=O)[C@]2(O)[C@@]3(C)[C@@H](O)CCC(C)(C)[C@@H]3[C@H](O)[C@H](OC(C)=O)[C@@]2(C)O1 | inactive

Row | Compound | Potency
21 | [Na+] | inactive
22 | Cc1ccc2c(c1)C(=O)OC2=O | inactive
23 | O=C(O)c1ccc(O)cc1 | inactive
24 | COc1ccc2nc(N)sc2c1 | inactive
25 | Cc1ccc(C(C)(C)C)cc1 | inactive
26 | Nc1ccc2c(O)cc(S(=O)(=O)O)cc2c1 | inactive
27 | COCCOCCOCCO | inactive
28 | Oc1ccc(C(c2ccc(O)cc2)C(Cl)(Cl)Cl)cc1 | inactive
29 | CC(=O)O[C@]1(C(C)=O)CC[C@H]2[C@@H]3C=C(Cl)C4=CC(=O)CC[C@]4(C)[C@H]3CC[C@@]21C | inactive
30 | O=C1CCc2ccccc2O1 | inactive
31 | C=CCNCC=C | inactive
32 | CC(C)=CCO | inactive
33 | NC[C@H](O)c1ccc(O)c(O)c1 | inactive
34 | CC1(C)OC(=O)NC1=O | inactive
35 | COc1cc([C@H]2Oc3cc([C@H]4Oc5cc(O)cc(O)c5C(=O)[C@@H]4O)ccc3O[C@@H]2CO)ccc1O | inactive
36 | Nc1ccc(O)c(N)c1 | 54.1 µM (active) and 61.1 µM (active)
37 | CC1=CC(C)(C)Nc2ccccc21 | inactive
38 | C=C[C@H]1CN2CC[C@H]1C[C@H]2[C@H](O)c1ccnc2ccc(OC)cc12 | inactive
39 | [O-]/[N+](=N\O)c1ccccc1 | inactive
40 | CC/C=C\C/C=C\C/C=C\CCCCCCCC(=O)O | inactive
